{"source": "PubChem BioAssay AID463173", "about": "(ICCB-Longwood Screening Facility, Harvard Medical School, 2010)", "note": "Among all 52,000 compounds or so, about 4,300 (8.3%) were called active. Rule as the data show it: active = survival mostly below about 52% (no sharp cut-off); inactive = mostly above about 56%. This excerpt belongs to a sample that is enriched for actives."}
{"test_system": "DeltatarO mutant", "assay": "S. aureus survival, RN4220 and DeltatarO strains – OD600, teichoic acid synthesis inhibitors, primary screen (AID 463173)", "conditions": "S. aureus RN4220 wild type/DeltatarO growth, OD600, 18 h, hits give low values, screened at 18.75 µg/mL (by protocol)"}
{"smiles": "COCCCNc1nc2c(c(=O)[nH]c(=O)n2C)n1CC(O)COc1ccc(Cl)cc1", "note": "(stereo not drawn)", "survival": "66% (inactive)"}
{"smiles": "Cc1ccc(OCCSc2nc3ccccc3n2CC(=O)N2CCOCC2)cc1C", "survival": "53% (inactive)"}
{"smiles": "O=C(NCCN1CCCCC1)c1ccc(Cn2c(SCc3cccc(F)c3)nc3cccnc32)cc1", "survival": "103% (inactive)"}
{"smiles": "Cc1ccc(-c2cc(C(F)(F)F)n3nc(-c4cccc(Br)c4)cc3n2)cc1", "survival": "46% (active)"}
{"smiles": "CC(=O)c1ccc(N2CCN(C(=O)C3CCN(S(=O)(=O)c4cccc5nonc45)CC3)CC2)cc1", "survival": "79% (inactive)"}
{"smiles": "O=c1oc2c(F)cc(F)cc2cc1S(=O)(=O)c1ccc(F)cc1", "survival": "60% (inactive)"}
{"smiles": "Cc1ccc(Cn2cc3c(n2)-c2c(oc(C(=O)Nc4ccc(F)cc4F)c2C)CC3)cc1", "survival": "85% (inactive)"}
{"smiles": "COc1ccc(CN2CCc3c(c(=O)n4ncc(C(=O)N5CCN(c6ccccc6F)CC5)c4n3C)C2)cc1", "survival": "88% (inactive)"}
{"smiles": "Nc1nonc1-c1nc2ccccc2n1Cc1c(Cl)cccc1Cl", "survival": "50% (inactive)"}
{"smiles": "COc1ccc(Nc2c3c(nc4ccc(NC(=O)c5cc(Cl)ccc5OC)cc24)CCCC3)cc1OC", "survival": "70% (inactive)"}
{"smiles": "COc1ccc(NC(=O)CN2C(=O)CSc3ccc(S(=O)(=O)N(C)C)cc32)cc1Cl", "survival": "74% (inactive)"}
{"smiles": "O=C(Nc1c(C(=O)Nc2ccc(F)cc2)oc2ccccc12)c1ccccc1F", "survival": "40% (active)"}
{"smiles": "CCC(Nc1ccc(-c2nc(-c3cccnc3)no2)cc1[N+](=O)[O-])c1ccccc1", "note": "(stereo not drawn)", "survival": "64% (inactive)"}
{"smiles": "CCSc1nnc(C2CCCN(C(=O)NCc3ccccc3)C2)n1C", "note": "(stereo not drawn)", "survival": "84% (inactive)"}
{"smiles": "CC(CC1C(C#N)=C(N)SC(N)=C1C#N)c1ccccc1", "note": "(stereo not drawn)", "survival": "51% (inactive)"}
{"smiles": "CCC(C)C(NC(=O)c1cc(C)oc1C)C(=O)O", "note": "(stereo not drawn)", "survival": "95% (inactive)"}
{"smiles": "CCOc1cccc(C(=O)N2CCC(c3nc4ccccc4s3)CC2)c1", "survival": "75% (inactive)"}
{"smiles": "O=S(=O)(c1ccc(-c2cc(C(F)(F)F)on2)s1)N1CCN(c2ccccc2)CC1", "survival": "75% (inactive)"}
{"smiles": "CCOc1ccccc1C(=O)Nc1ccc(S(=O)(=O)Nc2ncccn2)cc1", "survival": "76% (inactive)"}
{"smiles": "Cc1ccccc1-c1noc(-c2cccnc2NCc2ccco2)n1", "survival": "52% (inactive)"}
{"smiles": "Cc1ccc(C)c(C(=O)COC(=O)CCCC(=O)Nc2cc(C(F)(F)F)ccc2Cl)c1", "survival": "25% (active)"}
{"smiles": "O=C(Cn1c(=O)n(Cc2ccco2)c(=O)c2oc3ccccc3c21)Nc1ccc(F)c(Cl)c1", "survival": "44% (active)"}
{"smiles": "Cc1ccc(C)c(Cn2c3ccccc3c3cnn(CC(=O)NCC(C)c4ccccc4)c(=O)c32)c1", "note": "(stereo not drawn)", "survival": "72% (inactive)"}
{"smiles": "CCN(CC)S(=O)(=O)c1ccc2c(c1)c(=O)c(C(=O)NCc1ccccc1Cl)cn2C", "survival": "61% (inactive)"}
{"smiles": "COc1cc(NC(=O)CCCN2C(=O)CCn3nc(-c4cn(C)c5ccccc45)cc32)cc(OC)c1", "survival": "126% (inactive)"}
{"smiles": "CCc1ccccc1N1CC(c2nc3ccccc3n2CCC2CCCCC2)CC1=O", "note": "(stereo not drawn)", "survival": "10% (active)"}
{"smiles": "O=C(c1cn(CC(=O)N2CCOCC2)c2ccccc12)C1CC1", "survival": "90% (inactive)"}
{"smiles": "Cc1ccc(N2CCN(C(=O)c3cc(S(=O)(=O)N4CCCCC4)c[nH]3)CC2)c(C)c1", "survival": "102% (inactive)"}
{"smiles": "COc1ccc(-n2nc(C(=O)N3CCC(C)CC3)c3c4ccccc4n(C)c3c2=O)cc1Cl", "survival": "87% (inactive)"}
{"smiles": "CCc1ccc(CNCc2c(C(=O)O)n(Cc3cccc(F)c3)c3cc(OC)ccc23)cc1", "survival": "79% (inactive)"}
{"smiles": "O=C1Nc2ccccc2Oc2cc(Oc3cccc(Cl)c3)ccc21", "survival": "46% (inactive)"}
{"smiles": "CC(=O)N1CCCC1c1nc2ccccc2n1Cc1cc(C)ccc1C", "note": "(stereo not drawn)", "survival": "106% (inactive)"}
{"smiles": "CC(Nc1ccc(-c2nc(-c3ccncc3)no2)cc1[N+](=O)[O-])c1ccccc1", "note": "(stereo not drawn)", "survival": "42% (active)"}
{"smiles": "CCCN(CCC)CCNC(=O)c1sc2nc3n(c(=O)c2c1C)CCCCC3", "survival": "62% (active)"}
{"smiles": "CCOc1ccc(NS(=O)(=O)c2ccc(NC(=O)N3CCCC3)cc2)cc1", "survival": "101% (inactive)"}
{"smiles": "COC(=O)c1cc(-c2cc(OC)c(OC)c(OC)c2)no1", "survival": "99% (inactive)"}
{"smiles": "COc1ccc(S(=O)(=O)Nc2cc3c(C(=O)OC(C)C)c(C)oc3c3ccccc23)cc1", "survival": "38% (active)"}
{"smiles": "Cc1ccc(C)c(NC(=O)Cn2cnc3c(oc4ccccc43)c2=O)c1", "survival": "82% (inactive)"}
{"smiles": "CCn1c(SCCOc2ccccc2F)nc2ccccc21", "survival": "0% (active)"}
{"smiles": "Cc1cc(C)cc(NC(=O)CCCn2nc(C)c3c(C)n(-c4ccccc4)nc3c2=O)c1", "survival": "80% (inactive)"}
{"smiles": "COC(=O)c1sccc1S(=O)(=O)N(CC(=O)Nc1c(C)cccc1C)c1ccc(C)c(C)c1", "survival": "94% (inactive)"}
{"smiles": "CC(C)Cn1c(=O)c2ccccc2n2c(CCC(=O)NC(C)c3ccccc3)nnc12", "note": "(stereo not drawn)", "survival": "87% (inactive)"}
{"smiles": "CCOc1ccc(NC(=O)Cn2c(=O)n(-c3ccccc3)c(=O)c3c4c(sc32)CCCC4)cc1", "survival": "90% (active)"}
{"smiles": "COc1ccc(OCCCCn2c(C3CC(=O)N(c4cccc(Cl)c4)C3)nc3ccccc32)cc1", "note": "(stereo not drawn)", "survival": "86% (inactive)"}
{"smiles": "CC(NC(=O)c1cc(-c2ccc(Cl)cc2)on1)c1ccccc1", "note": "(stereo not drawn)", "survival": "142% (inactive)"}
{"smiles": "COc1ccc2nc(SCC(=O)NC3CCCCC3C)c(C#N)cc2c1", "note": "(stereo not drawn)", "survival": "89% (inactive)"}
{"smiles": "Cc1ccccc1Cn1c(-c2cccs2)nc2ccccc21", "survival": "19% (active)"}
{"smiles": "CS(=O)(=O)N1CCSC1c1ccc(Cl)cc1Cl", "note": "(stereo not drawn)", "survival": "109% (inactive)"}
{"smiles": "O=C(c1noc2c1CCCCC2)N1CCN(c2cccc(C(F)(F)F)c2)CC1", "survival": "0% (active)"}
{"smiles": "Cc1ccc(NC(=O)Cn2c(=O)oc3cc(S(=O)(=O)N4CCCCC4)ccc32)c(C)c1", "survival": "81% (inactive)"}
{"smiles": "COc1ccc(CC(=O)NCc2nc3cccnc3n2Cc2ccc(C)cc2)cc1", "survival": "92% (inactive)"}
{"smiles": "CCc1ccc(CNC(=O)c2nn(-c3ccc(OC)c(Cl)c3)c(=O)c3c2c2ccccc2n3C)cc1", "survival": "104% (inactive)"}
{"smiles": "CC(C)CCNC(=O)Cn1c(-c2cccs2)cc2cc(F)ccc21", "survival": "94% (inactive)"}
{"smiles": "CCOc1ccc(S(=O)(=O)c2cc3cccc(OCC)c3oc2=O)cc1", "survival": "100% (inactive)"}
{"smiles": "COc1cccc(C2=CC(c3ccccc3F)n3ncc(C(=O)Nc4ccc(F)cc4)c3N2)c1", "note": "(stereo not drawn)", "survival": "72% (inactive)"}
{"smiles": "O=C(CSc1oc(-c2ccco2)nc1S(=O)(=O)c1ccc(Br)cc1)c1ccc(Cl)cc1", "survival": "52% (inactive)"}
{"smiles": "COc1ccc(C2C(C(=O)Nc3ccccc3)=C(C)Nc3nc(-c4ccccc4)nn32)c(OC)c1", "note": "(stereo not drawn)", "survival": "82% (inactive)"}
{"smiles": "CCCCSC1=NC(C)(C)CC(C)O1", "note": "(stereo not drawn)", "survival": "79% (inactive)"}
{"smiles": "COCC(=O)Nc1cccc(-c2nc3cccnc3s2)c1", "survival": "68% (inactive)"}
{"smiles": "O=C1CN(C(=O)Cc2ccc(F)cc2)C(c2ccccc2)c2cc(Br)ccc2N1", "note": "(stereo not drawn)", "survival": "58% (inactive)"}
{"smiles": "Cc1ccc(CN(C(=O)Nc2cccc(Cl)c2)c2ccccn2)cc1", "survival": "40% (active)"}
{"smiles": "N#C/C(=C/c1ccc(Cl)cc1Cl)c1nc2ccccc2c(=O)[nH]1", "survival": "70% (inactive)"}
{"smiles": "O=C(CSc1cn(CC(=O)N2CCCC2)c2ccccc12)Nc1ccccc1C(F)(F)F", "survival": "66% (inactive)"}
{"smiles": "CC(C)CN(c1ccccc1)S(=O)(=O)c1nnc(NC(=O)c2ccco2)s1", "survival": "31% (active)"}
{"smiles": "O=c1cc(COc2ccccc2Cl)nc2scc(-c3ccccc3)n12", "survival": "81% (inactive)"}
{"smiles": "CCC(=O)N1CCc2cc(S(=O)(=O)NC(Cc3ccccc3)C(=O)NCc3ccccc3)ccc21", "note": "(stereo not drawn)", "survival": "65% (inactive)"}
{"smiles": "COc1ccccc1NC(=O)Cn1c(=O)n(Cc2ccco2)c(=O)c2oc3ccccc3c21", "survival": "67% (inactive)"}
{"smiles": "CCN(CC)c1ccc(NC(=O)c2cnn(-c3ccccc3)c2-n2cccc2)c(C)c1", "survival": "115% (inactive)"}
{"smiles": "Cc1ccc(-c2cc(C(=O)Oc3ccc(C#N)cc3)no2)cc1C", "survival": "50% (inactive)"}
{"smiles": "Cc1nn(C)c2c1c(C(F)(F)F)cc(=O)n2C(C)C(=O)N1CCN(c2ccccc2)CC1", "note": "(stereo not drawn)", "survival": "86% (inactive)"}
{"smiles": "CCc1c(C)sc2c1CCN(Cc1cccc(OC)c1)C2c1ccccc1", "note": "(stereo not drawn)", "survival": "60% (inactive)"}
{"smiles": "COC(=O)c1cc(C)nc2c1c(=O)nc(SCc1cccc(C)c1)n2C1CC1", "survival": "78% (inactive)"}
{"smiles": "CCn1c2ccccc2c2cc(NC(=O)COc3cc(C)ccc3C)ccc21", "survival": "29% (active)"}
{"smiles": "CCn1cc(C(=O)OCC(=O)Nc2cc(C)cc(C)c2)c(=O)c2ccc(C)nc21", "survival": "64% (inactive)"}
{"smiles": "CC(NC(=O)CSc1n[nH]c(-c2ccccc2Cl)n1)c1nc2ccccc2[nH]1", "note": "(stereo not drawn)", "survival": "72% (inactive)"}
{"smiles": "C=Cc1ccc(CSc2nc(-c3ccc(Cl)cc3)nc3c2Cc2c(CO)cnc(C)c2O3)cc1", "survival": "70% (inactive)"}
{"smiles": "Cc1cccc(OCCn2c(SCC(N)=O)nc3ccccc32)c1", "survival": "121% (inactive)"}
{"smiles": "COc1ccccc1C(=O)Nc1ccc(OCc2cc(=O)n3cc(C)sc3n2)cc1", "survival": "130% (inactive)"}
{"smiles": "O=C(CSc1nnc(-c2ccccc2)o1)c1cccc([N+](=O)[O-])c1", "survival": "135% (inactive)"}
{"smiles": "Cc1ccccc1CNC(=O)Nc1ccc2c(c1)N(C)C(=O)c1ccccc1S2", "survival": "63% (active)"}
{"smiles": "NCCSC1CC(=O)N(c2ccc(Cl)cc2)C1=O", "note": "(stereo not drawn)", "survival": "88% (inactive)"}
{"smiles": "O=C(Nc1nnc(S(=O)(=O)N2CCCC2)s1)c1ccccc1Br", "survival": "36% (active)"}
{"smiles": "Cc1ccc(CN2C(=O)C3(SCC(=O)N3c3ccc(C)c(C)c3)c3ccccc32)cc1", "note": "(stereo not drawn)", "survival": "99% (inactive)"}
{"smiles": "COc1ccc(N2CCN(C(=O)c3cn(C)c4ccc(S(=O)(=O)N(C)C5CCCCC5)cc4c3=O)CC2)cc1", "survival": "93% (inactive)"}
{"smiles": "COc1ccc(OC)c(/C=C/C(=O)Nc2ccc(C(=O)OCCC(C)C)cc2)c1", "survival": "33% (active)"}
{"smiles": "O=C(Nc1ccc2nc(SCCOc3ccccc3Cl)sc2c1)c1cccs1", "survival": "49% (inactive)"}
{"smiles": "CCOC(=O)c1c(NC(=O)C2c3ccccc3Oc3ccccc32)sc(C)c1CC", "survival": "24% (active)"}
{"smiles": "COc1ccc2oc(-c3ccc(C)c(NC(=O)c4sc5ccccc5c4Cl)c3)nc2c1", "survival": "48% (active)"}
{"smiles": "CCOc1ccccc1Nc1sc(C(=O)c2ccccc2)c(N)c1C(=O)Nc1ccccc1", "survival": "102% (inactive)"}
{"smiles": "COc1ccc(NC(=O)CSc2nc(-c3ccco3)cc(C(F)(F)F)n2)c(OC)c1", "survival": "56% (inactive)"}
{"smiles": "COc1ccc(-n2nc(C(=O)Nc3ccc(Br)cc3C)c3c4ccccc4n(C)c3c2=O)cc1", "survival": "97% (inactive)"}
{"smiles": "O=C(Nc1cccc(F)c1)C1CCN(c2nc3ccccc3nc2C(F)(F)F)CC1", "survival": "83% (inactive)"}
{"smiles": "CCc1cccc(CC)c1NC(=O)Cc1csc(C)n1", "survival": "42% (active)"}
